An excerpt weighted towards active compounds, which were near 7.9% of everything screened.
SW480 rereplic – induces DNA re-replication in SW480 colon adenocarcinoma cells; SW480 DNA re-replication, Hoechst DNA content imaging, 48 h; hit rate 1.8% among 340,000; Potency, µM (doses to about 46.1 µM), inactives show at the top dose re-replication activation, most hits filed as activators; further: % of control where 0% means no effect; nearly all actives have a fitted effect of over 55% in size
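Treated cells incubate 48 hr (37 C, 5% CO2), are stained 40 min with Hoechst, and nuclear fluorescence is enumerated; a rise in nuclei with high DNA signal marks re-replication.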
KB-3-1 cytotox – KB-3-1 parental cell cytotoxicity | Potency, µM (titrated, usually from 46.1 µM), actives largely listed as cytotoxic | KB-3-1 viability, CellTiter-Glo ATP luminescence, 72 h | hit rate 1.4% among 400,000 | AID 1347075; further: on the % scale 0 is the no-effect control and ±100 the full control effect; nearly all actives have a fitted effect of over 60% in size
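72 h, 37 °C compound treatment of KB-3-1 parental cells; CellTiter-Glo added, 10 min, luminescence read. Data corrected against DMSO-only plates and normalized before curve fitting.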
MCF10A rerep – induces DNA re-replication in MCF 10a normal breast cells; MCF 10A DNA re-replication, Hoechst nuclear intensity, 48 h; Potency, µM (doses to about 46.1 µM), without a hit: at the top dose activity, positive = re-replication, usual class: activators; hit rate 2.9% among 350,000; further: % of control where 0% means no effect; nearly all actives have a fitted effect of over 50% in size
HT1080 IDH1KD tx – HT-1080 IDH1 knockdown cell toxicity (counter line) | HT-1080 IDH1 knockdown viability, ATP luminescence, 48 h | Potency, µM (top dose mostly 46.1 µM), inactives show at the top dose activity, negative = toxicity, usual class: cytotoxic | AID 686971 | hit rate 2% among 360,000;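 further: 0% = DMSO wells and -100% = cell-free medium wells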
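Luminescent ATP read-out (CellTiter-Glo, 10 min at room temperature) after 48 h compound exposure at 37 °C gave viability of IDH1-knockdown HT-1080 cells. Activity was normalised to DMSO and cell-free wells, then fitted as concentration-response curves.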
HT1080-NT tox – kills 2HG-producing HT-1080-NT fibrosarcoma cells. HT-1080-NT fibrosarcoma viability, CellTiter-Glo ATP luminescence, 48 h. Potency, µM (highest dose often 46.1 µM), for inactives: top-dose activity, negative = less viability, most hits filed as cytotoxic. hit rate 1.6% among 360,000. AID 686970;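 further: NT is the 2HG producing partner of a matched IDH1 knockdown line; 0% = DMSO-treated cells and -100% = media-only wells without cells; nearly all actives have a fitted effect of over 55% in size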
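Luminescent CellTiter-Glo readout after 48 hours of compound exposure at 37 degrees C defined viability of HT-1080-NT cells. Activity was normalized to DMSO wells and cell-free media wells; concentration-response curves were fitted and assigned curve classes.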
KB-V1 MDR tox – kills drug-selected multidrug resistant KB-V1 cells | KB-V1 MDR cells viability, CellTiter-Glo, 72 h | Potency, µM (highest dose often 46.1 µM), usual class: cytotoxic | hit rate 3.4% among 400,000; further: on the % scale 0 is the no-effect control and ±100 the full control effect; nearly all actives have a fitted effect of over 60% in size
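Cytotoxicity toward P-gp-expressing KB-V1 cells was determined as loss of CellTiter-Glo luminescence after 72 h at 37 degrees C. Compounds were tested in quantitative HTS format across a concentration range, with curves fitted to normalized data.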
Numbers without * were called inactive; i = inactive; ? = inconclusive; · = not tested or not shown; [ ] = remark or other dose. The call rests on the fitted dose curve; in most records, active means well fitted curve in the direction sought with a large enough effect; inconclusive means small, poorly fitted or top-dose-only effect, or another doubt; inactive means no such curve, though single readings can be large; an effect the other way counts as inactive or inconclusive. Potency means the concentration at half of the fitted maximal effect.

SMILES	SW480 rereplic	KB-3-1 cytotox	MCF10A rerep	HT1080 IDH1KD tx	HT1080-NT tox	KB-V1 MDR tox
Cc1[nH]n(-c2cccc3ccccc23)c(=O)c1/C=N/NC(=O)c1cccc([N+](=O)[O-])c1	?	?	?	?	?	3.26µM*
CCOc1ccc(NC(=O)C2CCC(CNS(=O)(=O)c3ccc4c(c3)CCCC(=O)N4)CC2)cc1 (stereo unspecified)	·	i	·	·	·	?
C/C(=N\NC(=O)COc1ccc(C)cc1Br)c1cc([N+](=O)[O-])cs1	9.2µM*	20.6µM*	8.2µM*	?	?	?
CSc1nc(-c2ccc(Cl)cc2)c(C#N)c(=O)[nH]1	20.5%	i	-9.5%	-7.5%	-10.5%	i
COc1ccc(NC(NC(=O)c2ccc(OC)cc2)C(Cl)(Cl)Cl)cc1 (stereo unspecified)	0.2%	i	1.6%	-18.6%	4.1%	?
Cc1cc(-c2nnn(CCCOC(C)(C)C)c2C)ccc1-c1cn(CCCOC(C)(C)C)nn1	·	i	·	7.8%	-3.7%	i
CN1C[C@@H]2C[C@H]1CN2c1cc2c(cc1F)c(=O)c(C(=O)O)cn2C1CC1	-2.5%	·	1.4%	·	·	·
COc1ccc(CCN2CC(C(=O)NCC(=O)Nc3ccc(F)c(F)c3)CC2=O)cc1OC (stereo unspecified)	0.8%	i	2.5%	1.8%	0.1%	i
C=CCn1c(SCC(=O)Nc2cc(C)c(Cl)cc2OC)nnc1-c1ccco1	-12.2%	i	17.8%	?	?	2.31µM*
Clc1ccc2c(NCCNC3CCCCC3)ccnc2c1	6.51µM*	?	?	20.6µM*	14.6µM*	?
CCOC(=O)c1c(NC(=O)/C=C/C(=O)O)sc(C)c1-c1ccc(C)c(C)c1	12.6%	i	4.11µM*	?	?	i
O=C(Nc1ccn(CCCN2CCC(N3CCOCC3)CC2)c(=O)n1)OCc1ccccc1	·	i	·	1.0%	-2.6%	i
CCOc1ccc(OCCCC(=O)N(CC)CC(=O)Nc2c(F)cccc2F)cc1	?	i	4.5%	-4.3%	-13.1%	i
CCc1ccc(CN2CCN(C(=O)c3cccc(OC)c3OC)CC2)cc1	1.0%[9.22 µM]	i	-7.4%	14.1µM*	-11.5%	?
COc1ccc([N+](=O)[O-])c(S(=O)(=O)c2ccc(Cl)cc2)n1	2.91µM*	?	3.66µM*	8.2µM*	23.1µM*	i
Nc1ccc(C(=O)n2c3ccccc3c3ccccc32)cc1	3.26µM*	2.31µM*	?	0.92µM*	?	1.84µM*
CCOC(=O)c1cnc(-n2nc(C)cc2C)nc1N(CC)CC	?	i	-1.1%	1.58µM*	?	1.64µM*
CCNC(=O)C(=O)Nc1ccc2c(c1)N(S(=O)(=O)c1cccs1)CCC2	?	i	29.2%	-14.0%	0.2%	?
CCCCCCCCOC(=O)C[N+](C)(C)C/C=C(/C)Cl	-2.1%	i	7.5%	-14.0%	-4.3%	?
CCN(CC)S(=O)(=O)c1ccc(=O)n(CC(=O)N2CCCc3cc(C)ccc32)c1	?	i	?	-4.5%	-3.2%	i
CC(=O)C1=C(C)NC(SCC(=O)Nc2nc3ccccc3s2)=C(C#N)C1c1ccc(Cl)cc1 (stereo unspecified)	15.8µM*	?	22.2%	-2.8%	-21.0%	?
Cc1ccc(NC(=O)c2ccccc2OCc2c(C)noc2C)cc1S(=O)(=O)N(C)C	0.7%	i	-0.6%	-0.7%	1.9%	2.31µM*
O=C(CC1SC(N2CCCCC2)=NC1=O)Nc1cccc(C(=O)N2CCCC(C(F)(F)F)C2)c1 (stereo unspecified)	-13.2%	i	-2.2%	-0.2%	1.7%	i
O=C(NCCCn1ccnc1)/C(=C\c1ccc(Br)cc1)NC(=O)c1ccccc1	7.6%	i	1.3%	-12.6%	-12.4%	i
COc1cccc(C(=O)N2CCC[C@H]2C(=O)N2CCC[C@H]2C(=O)N[C@@H](C)c2ccccc2)c1	·	i	·	5.5%	9.7%	i
SMILES	SW480 rereplic	KB-3-1 cytotox	MCF10A rerep	HT1080 IDH1KD tx	HT1080-NT tox	KB-V1 MDR tox
O=C(c1ccco1)N1CCN(C(=O)C2CC(=O)N(c3ccc(Cl)cc3)C2)CC1 (stereo unspecified)	-17.5%	i	-20.7%	1.6%	-4.4%	i
Cc1cc[n+](CC(=O)c2ccc(F)cc2)cc1	·	?	·	·	·	i
CCC(C)(C)NS(=O)(=O)c1cc(-c2cc(C)no2)ccc1C	·	i	·	·	·	i
COc1cc2c(cc1NCc1ccc3c(c1)OCO3)oc1ccccc12	-3.8%	?	9.9%	-5.6%	-5.7%	i
O=C(NNC(=S)Nc1ccccc1)c1cc(-c2cccnc2)nc2ccccc12	-1.5%	i	-1.7%	-5.8%	4.6%	i
COc1cccc(-c2csc3ncnc(Sc4nnnn4C)c23)c1	0.326µM*	?	?	·	·	?
CCN(C(=O)COC(=O)c1nc(Cl)ccc1Cl)C1CCS(=O)(=O)C1 (stereo unspecified)	-0.6%	i	-0.9%	-1.5%	6.6%	i
COc1cccc(NC(=O)N2CCC(C(=O)Nc3ccc(C)cc3C)CC2)c1	-5.1%	i	0.7%	15.7%	-3.0%	14.6µM*
O=C(NCCC1CCCCN1S(=O)(=O)c1cccs1)C(=O)NCc1ccccc1 (stereo unspecified)	?	?	?	-15.6%	-22.5%	14.6µM*
COc1ccc2[nH]c(=O)c(CN(Cc3ccco3)Cc3nnnn3Cc3ccccc3)cc2c1	2.2%	i	2.1%	-4.0%	-2.1%	7.31µM*
Cc1ccc(S(=O)(=O)N2CCN(C(=O)[C@H](Cc3ccccc3)NC(=O)c3ccco3)CC2)cc1	2.3%	?	9.2%	3.2%	-1.4%	i
CC1(C)CC(=O)c2cn3c(nc2C1)nc1ccccc13	-6.3%	i	1.6%	-6.3%	-3.3%	i
COc1ccc(NC(=S)Nc2cc(-c3ccccc3)[nH]n2)cc1Cl	?	i	?	?	12.6µM*	i
CC(C)(C)C(=O)OCCNc1nc(-c2cccs2)nc2ccccc12	·	·	·	-26.9%	-22.3%	·
CC1=C(C(=O)N(C)C)CC(CC(=O)NCC2CCCCC2)C(=O)N1Cc1ccccc1 (stereo unspecified)	·	i	·	2.1%	-3.1%	i
COc1ccccc1NC(=O)CC(c1ccc(OC(C)C)cc1)c1ccccc1OC (stereo unspecified)	?	i	?	6.7%	10.0%	4.61µM*
C[Se]CC[C@H](N)C(=O)O	-2.7%	·	-4.9%	·	·	·
CC(=O)c1c(C)nn(CC(O)COc2ccc3c(c2)CCC3)c1C (stereo unspecified)	6.7%	i	-2.1%	-12.7%	?	10.3µM*
CCCCCc1c(-c2ccccc2F)ncn1CCc1ccccc1OC	·	?	·	?	?	18.4µM*
CCc1cccc2c(C(=O)CN3C(=O)NC4(CCCCCC4)C3=O)c[nH]c12	9.4%	?	?	5.8µM*	?	?
COC(=O)N/N=C\c1ccccc1OC/C=C/c1ccccc1	16.4µM*	i	?	?	?	i
COC(=O)[C@@]1(C)[C@H]2C(=O)N(C)C(=O)[C@H]2[C@H]2CN=C(SC)N21	?	?	3.1%	8.0%	5.9%	i
O=C1NC[C@H](CCCCN2CCN(CCc3ccccc3)C(=O)C2=O)N(CCC2CCCCC2)C1=O	·	i	·	13.4%	23.3%	i
CC1CCCCN1S(=O)(=O)c1ccc(C(=O)Nc2sc3c(c2C(N)=O)CC(C)(C)NC3(C)C)cc1 (stereo unspecified)	·	i	·	·	·	i

Screens (PubChem)
